From PubChem BioAssay
Most compounds without a hit are left out; they make up all but 2.8% or so of the library.
SENP7 block = SENP7 protease inhibition; Q9BQF6; recombinant SENP7, Z-RLRGG-aminoluciferin luminescence, 40 min; inhibition, % at 5 µM; 330,000 tested, 1.5% active;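 active = inhibition above about 50% at the single test dose, limit read from the data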
Platelet DG rel = modulates dense granule release in human platelets. inhibition, %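 (compounds screened at 7.5 µM in platelet-rich plasma)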. human platelet-rich plasma, SFLLRN dense granule ATP release, luminescence. AID 1663. 300,000 tested, 0.22% active;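 active = mean replicate score, as percent of positive control, at or above 50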
SENP8 block-1 = inhibitors of human SENP8 protease; recombinant SENP8, Nedd8 substrate fluorescence; inhibition, % at 20 µM; AID 602440; 360,000 tested, 0.64% active; in the data active = inhibition mostly above about 40%, no sharp cut-off; inactive = mostly below about 27%
Target sequence (Q96LD8 whole entry, looked up): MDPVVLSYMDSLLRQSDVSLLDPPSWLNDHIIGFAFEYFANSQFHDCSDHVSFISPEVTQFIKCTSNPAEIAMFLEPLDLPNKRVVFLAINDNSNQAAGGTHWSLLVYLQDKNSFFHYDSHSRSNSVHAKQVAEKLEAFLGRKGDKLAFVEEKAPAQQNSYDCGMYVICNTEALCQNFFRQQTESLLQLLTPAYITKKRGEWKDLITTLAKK
SENP6 block = blocks the human protease SENP6 | AID 2599 | 330,000 tested, 1.8% active | Q9GZR1 | inhibition, % at 10 µM | Recombinant SENP6 catalytic domain, aminoluciferin luminescence;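 active = inhibition above about 50% at the single tested dose, limit read from the data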
Target sequence (Q9GZR1 628-1112 limits assumed): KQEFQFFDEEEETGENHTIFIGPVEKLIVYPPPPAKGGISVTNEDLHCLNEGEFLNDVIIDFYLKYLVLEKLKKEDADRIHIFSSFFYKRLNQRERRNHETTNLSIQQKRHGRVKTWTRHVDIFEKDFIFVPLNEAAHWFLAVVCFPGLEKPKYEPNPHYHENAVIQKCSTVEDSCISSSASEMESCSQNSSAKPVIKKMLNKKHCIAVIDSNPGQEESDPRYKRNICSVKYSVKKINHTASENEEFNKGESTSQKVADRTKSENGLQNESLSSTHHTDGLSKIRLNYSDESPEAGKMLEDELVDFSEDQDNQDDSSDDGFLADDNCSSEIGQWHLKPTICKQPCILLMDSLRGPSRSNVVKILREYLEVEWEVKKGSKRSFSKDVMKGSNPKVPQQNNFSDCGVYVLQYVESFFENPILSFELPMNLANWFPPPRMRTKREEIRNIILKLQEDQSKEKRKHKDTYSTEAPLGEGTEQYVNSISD
HSP90 refold inh = blocks HSP90-mediated luciferase refolding in reticulocyte lysate | Rabbit reticulocyte lysate, luciferase refolding luminescence, 3 h | inhibition, % at 5.6 µM | 290,000 tested, 0.91% active;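 active = inhibition above the screen-wide mean plus 3 SD, computed separately per campaign, cut at about 16% in these data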;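 note: inhibitors lower the luminescence because luciferase stays unfolded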
SENP8 block-2 = inhibitors of human SENP8 protease | Q96LD8 | inhibition, % at 10 µM | 330,000 tested, 1.2% active | purified SENP8, Z-RLRGG-aminoluciferin cleavage, luminescence; in the data active = inhibition above about 50%
HSP90 confirm = confirmation of HSP90 inhibitors; shares compounds with HSP90 refold inh; rabbit reticulocyte lysate, luciferase refolding luminescence, 3 h; inhibition, % at 5.9 µM; 2,300 tested, 64% active; AID 1846; in the data active = inhibition above about 18%
FLuc counter = firefly luciferase inhibition, HSP90 counter-screen; inhibition, % at 5.9 µM; shares compounds with HSP90 refold inh; 2,300 tested, 48% active; purified native firefly luciferase, luminescence;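 active = inhibition above the mean inhibition of all tested sample wells plus 3 SD, cut at about 10% in these data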
Of the large screens only hits and unclear results are named; the others gave an inactive call (follow-up assays come after a bar, where shown).

O=C(COc1ccc2ccccc2c1)NNC(=O)Cc1ccccc1	none (no result: SENP7 block, SENP6 block, SENP8 block-2)
NC(=O)CC(NC(=O)Cc1ccc(Cl)cc1)c1ccc(N2CCC(Cc3ccccc3)CC2)c([N+](=O)[O-])c1 (stereo unspecified)	none
COC(=O)C(C(=O)OC)C1C=CCN(C(C)=O)C1 (stereo unspecified)	none (no result: SENP7 block, Platelet DG rel, SENP6 block, HSP90 refold inh, SENP8 block-2)
N=c1oc2ccccc2cc1C(=O)NC1CCCCCC1	none
C/C(=N\Nc1nc2ccccc2[nH]1)c1ccc(N2CCOCC2)cc1	HSP90 refold inh 19 | HSP90 confirm inactive | FLuc counter inactive
COc1ccccc1Nc1nn2c(=O)c3ccc(C(=O)NCc4cccnc4)cc3nc2s1	HSP90 refold inh 20 | HSP90 confirm 38 | FLuc counter inactive
O=C(c1cc(-c2ccc(Cl)cc2Cl)on1)N1CCN(C(=O)c2ccco2)CC1	none
O=C(NNC(=S)NC(=O)c1ccc(F)cc1)c1cccnc1	none
COCCOCCn1c(CCCO)nc2ccccc21	none
CN(C(=O)CSc1nc(-c2ccccc2)cn1N)C(c1ccccc1)c1ccccc1	HSP90 refold inh 17.8 | HSP90 confirm inactive | FLuc counter inactive
CCc1nnc(N/N=C/c2ccc(-c3ccc([N+](=O)[O-])cc3)o2)n1N	HSP90 refold inh 36 | HSP90 confirm inactive | FLuc counter inactive
Cc1ccc(NC(=S)Nc2cccc3ccccc23)cc1F	SENP6 block 93, HSP90 refold inh 19, SENP8 block-2 89 | HSP90 confirm 30 | FLuc counter inactive
COc1ccccc1N1CCN(/N=C/c2ccc(C(=O)O)cc2)CC1	HSP90 refold inh 46 | HSP90 confirm 60 | FLuc counter 39
COc1cc(/C=C2\C(=O)ON=C2c2ccc(Cl)cc2)ccc1O	none (no result: SENP8 block-1, HSP90 refold inh)
COCCCN1C(=O)C(CC(=O)NCCCN(C)C)CC(C(=O)N2CCOCC2)=C1C (stereo unspecified)	none (no result: SENP7 block, Platelet DG rel, SENP6 block, HSP90 refold inh, SENP8 block-2)
O=C(NNC(=S)NC(=O)c1cccnc1)c1ccc(F)cc1	HSP90 refold inh 28 | HSP90 confirm inactive | FLuc counter inactive
COc1ccc(C2=NN(c3ccccc3)C(=O)/C2=C\c2ccc(O)c(OC)c2)cc1	SENP8 block-1 55, HSP90 refold inh 25 | HSP90 confirm inactive | FLuc counter inactive
CC(C)(C)NC(=O)C(c1ccc(-c2ccccc2)cc1)N(C[C@H]1CC[C@@H]([C@@H]2CC[C@H](CO)O2)O1)C(=O)c1ccccc1F (stereo partly specified)	none (no result: Platelet DG rel, SENP6 block, HSP90 refold inh, SENP8 block-2)
CCC1CCCCN1C(=O)CCCOc1ccccc1 (stereo unspecified)	HSP90 refold inh 37 | HSP90 confirm 39 | FLuc counter 24
C=CCN=C1NN=C(c2ccc3c(c2)OCCO3)CS1	HSP90 refold inh 46.9 | HSP90 confirm 83.0 | FLuc counter 79.0
O=C(Cc1ccccc1)NNc1ccc2ccccc2c1	HSP90 refold inh 39 | HSP90 confirm inactive | FLuc counter inactive
O=C(Nc1nc2c(s1)CCCC2)c1cccnc1	none
Cc1cc(C)c2c(n1)SCC(=O)N2CC(=O)Nc1c(C)cccc1C	none
Cc1ccc(CSCC(Nc2ccc(C(=O)O)cc2[N+](=O)[O-])C(=O)O)cc1 (stereo unspecified)	HSP90 refold inh 25 | HSP90 confirm inactive | FLuc counter inactive
CC1(C(=O)NCc2cccnc2)Cc2c(-c3cccc(C(F)(F)F)c3)ccnc2O1 (stereo unspecified)	none (no result: SENP7 block, Platelet DG rel, SENP6 block, HSP90 refold inh, SENP8 block-2)
COC(=O)C1=C(CN2CCCc3ccccc32)NC(=O)NC1c1ccc(F)cc1 (stereo unspecified)	HSP90 refold inh 46 | HSP90 confirm inactive | FLuc counter inactive
COc1cccc(NC(=O)Nc2cccnc2)c1	none
Cc1cc(C(=O)Cn2nnc3ccccc3c2=O)c(C)n1-c1ccccc1F	HSP90 refold inh 61.6 | HSP90 confirm 70.1 | FLuc counter 54.3
Cc1[nH]c2ccccc2c1C(=O)NS(=O)(=O)Nc1ccc(Cl)cc1	HSP90 refold inh 18 | HSP90 confirm inactive | FLuc counter inactive
O=C(Nc1ccc(Br)cc1F)c1nc[nH]c1C(=O)N1CCc2ccccc2C1	none (no result: SENP7 block, Platelet DG rel, SENP6 block, HSP90 refold inh, SENP8 block-2)
N#Cc1cc2c(nc1SCC(=O)N1CCOCC1)CCCCC2	HSP90 refold inh 54 | HSP90 confirm inactive | FLuc counter inactive
Cc1ccc(-n2nc3c(c2NC(=O)c2cccs2)CS(=O)(=O)C3)c(C)c1	HSP90 refold inh 86.4 | HSP90 confirm inactive | FLuc counter inactive
CC(=O)C1=C(C)Nc2ncnn2C1c1ccccc1F (stereo unspecified)	none
COCCNc1nc(Oc2cccc3ccccc23)c2sccc2n1	none (no result: SENP7 block, Platelet DG rel, SENP6 block, HSP90 refold inh, SENP8 block-2)
COC(=O)c1ccccc1-c1ccc(/C=N/NC(N)=O)o1	none
O=C(O)CSCC(=O)Nc1ccc(C2CCCCC2)cc1	HSP90 refold inh 52.1 | HSP90 confirm 56.9 | FLuc counter inactive
COc1cc2cc(C(=O)N3CCOCC3)cc(-c3ccc(C)cc3)c2cc1OC	HSP90 refold inh 50 | HSP90 confirm inactive | FLuc counter inactive
CCCCOC(=O)CSc1nc(N)c(C#N)c(-c2ccc(OC)cc2)c1C#N	HSP90 refold inh 25 | HSP90 confirm inactive | FLuc counter inactive
COc1ccccc1N=Cc1c(C)c(C#N)c2[nH]c3ccccc3n2c1=O	none
COC(=O)/C(C#N)=C\c1c(OC)[nH]c2ccccc12	none
CC1CN/C(=C\C(=O)c2ccc(Cl)cc2)C(=O)N1 (stereo unspecified)	HSP90 refold inh 22 | HSP90 confirm 40 | FLuc counter 24
Cc1cc(C(=O)COC(=O)c2ccccc2NCCO)c(C)n1CC1CCCO1 (stereo unspecified)	HSP90 refold inh 53 | HSP90 confirm 23 | FLuc counter inactive
COc1ccc(OC)c(/C=N/Nc2nncn2/N=C/c2cc(OC)ccc2OC)c1	HSP90 refold inh 42.0 | HSP90 confirm inactive | FLuc counter inactive
COCCN(C(=O)CCC(=O)Nc1ccccn1)C(C(=O)NC(C)C)c1ccc(Cl)cc1 (stereo unspecified)	HSP90 refold inh 84 | HSP90 confirm inactive | FLuc counter inactive
O=C(N/N=C/c1ccc2c(c1)OCO2)c1ccc2c(c1)OCCO2	none
CCN(CC)c1ccc(C=Nc2ccc(C)cc2)c(O)c1	none
Cc1ccc(-c2noc(CCC(=O)NCc3ccco3)n2)cc1	HSP90 refold inh 24 | HSP90 confirm inactive | FLuc counter inactive
N/C(=N\OC(=O)/C=C/c1ccccc1)c1ccncc1	none
